# Test results from the supplement of paper PMC6555819.
# What was measured:
# Experiment in all cases: PBM binding z-score (relative to random genomic background probes); higher = stronger binding; sequences stand for … in GC…GCGATTGACAGCGTAGAATGAAGG
# [1] = system: FXR:RXRa (NR concentration 270 nM, RXRa partner concentration 90 nM)
# In short: (§1)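 Binding buffer was PBS pH 7.4 with 2% milk, 0.02% Triton X-100, 1 mM DTT, 0.2 mg/mL BSA and 0.4 mg/ml salmon testes DNA. In it, ligand-free nuclear receptor dimers were incubated 1 h on custom Agilent 4×180K protein-binding microarrays carrying double-stranded probes. Antibodies against each partner (one per run) detected binding, and z-scores were calculated against random background probes after regression normalization of scanned fluorescence.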
# [2] = system: LXRa:RXRa (NR concentration 270 nM, RXRa partner concentration 90 nM)
# In short: as §1
# [3] = system: LXRa homodimer (NR concentration 270 nM)
# In short: as §1
# [4] = system: LXRb:RXRa (NR concentration 270 nM, RXRa partner concentration 90 nM)
# In short: as §1
# [5] = system: LXRb homodimer (NR concentration 270 nM)
# In short: as §1
# [6] = system: PPARa:RXRa (NR concentration 270 nM, RXRa partner concentration 90 nM)
# In short: as §1
# [7] = system: PPARg:RXRa (NR concentration 180 nM, RXRa partner concentration 90 nM)
# In short: as §1
# [8] = system: PPARg:RXRa 270nM:90nM, anti-RXR (NR concentration 270 nM, RXRa partner concentration 90 nM)
# In short: as §1
# [9] = system: PPARg:RXRa 30nM:10nM, anti-RXR (NR concentration 30 nM, RXRa partner concentration 10 nM)
# In short: as §1
# [10] = system: PPARg:RXRa 90nM:30nM, anti-RXR (NR concentration 90 nM, RXRa partner concentration 30 nM)
# In short: as §1
# [11] = system: PPARg:RXRa DBDmut IVT, anti-RXR (DBD mutation: RXRa K156A/R161A, NR concentration 270 nM, RXRa partner concentration 90 nM)
# In short: as §1
# [12] = system: PPARg:RXRa IVT, anti-PPARg (NR concentration 270 nM, RXRa partner concentration 90 nM)
# In short: as §1
# [13] = system: PPARg DBDmut:RXRa IVT, anti-PPARg (DBD mutation: PPARg1 K132A/R137A, NR concentration 270 nM, RXRa partner concentration 90 nM)
# In short: as §1
# [14] = system: PPARg DBDmut IVT, anti-PPARg (DBD mutation: PPARg1 K132A/R137A, NR concentration 270 nM)
# In short: as §1
# [15] = system: PPARg homodimer (NR concentration 180 nM)
# In short: as §1
# [16] = system: PXR:RXRa (NR concentration 270 nM, RXRa partner concentration 90 nM)
# In short: as §1
# [17] = system: PXR homodimer (NR concentration 270 nM)
# In short: as §1
# [18] = system: RARa:RXR (NR concentration 270 nM, RXRa partner concentration 90 nM)
# In short: as §1
# [19] = system: RARa homodimer (NR concentration 270 nM)
# In short: as §1
# [20] = system: RARb:RXRa (NR concentration 270 nM, RXRa partner concentration 90 nM)
# In short: as §1
Sequence,PBM binding z-score [1],PBM binding z-score [2],PBM binding z-score [3],PBM binding z-score [4],PBM binding z-score [5],PBM binding z-score [6],PBM binding z-score [7],PBM binding z-score [8],PBM binding z-score [9],PBM binding z-score [10],PBM binding z-score [11],PBM binding z-score [12],PBM binding z-score [13],PBM binding z-score [14],PBM binding z-score [15],PBM binding z-score [16],PBM binding z-score [17],PBM binding z-score [18],PBM binding z-score [19],PBM binding z-score [20]
CCTACTGGGCCAAGGTTATTGATCAGTCAAAGCA,0.116,0.594,-0.113,0.269,-0.596,1.78,2.64,3.06,0.701,2.48,3.46,3.58,-0.243,-0.723,0.597,0.145,-0.133,0.421,-0.486,0.659
CGTCCAAGGTCCGCAGGTCAGTGAAAGCGACGTG,-0.0411,-0.153,-0.475,-0.0275,-1.05,0.735,-0.507,0.0239,-0.651,-0.568,0.12,-0.306,-1.07,-1.27,-0.166,0.139,-0.304,0.547,-0.545,1.89
TCGCGGAGGACACGAAGGTCAGAGCTTTCCAGAG,0.923,0.953,0.0426,0.704,-1.29,1.84,0.306,1.15,0.607,0.901,0.6,0.577,-0.818,-2.01,1.37,1.83,0.425,1.74,0.1,3.26
ACTTACGGGTCAACAAGGTTATAGCACGCGTATA,6.88,4.7,0.809,4.4,1.05,6.09,5.69,5.32,2.2,4.02,3.06,4.26,1.25,1.13,2.14,4.49,1.48,4.77,1.05,4.49
TCTTGTAGATCAAAGGTAAAGAAAGCCGAAGCCT,0.667,0.672,-0.3,0.446,-0.436,3.14,5.41,6.12,6.21,6.93,2.51,2.4,0.0443,-0.451,0.519,0.378,0.111,0.715,-0.116,0.397
ACTATTAGTTGACTTAGGACAACCGATACGACGC,0.502,0.291,0.606,0.299,0.989,0.0286,1.11,0.164,0.448,0.273,-0.129,0.214,1.42,1.67,1.07,0.411,0.511,0.675,0.875,0.665
CCTAGCAGGCCAATCTGGGTCACTTAAGGCTTGA,0.716,1.48,-0.236,0.733,-0.723,2.96,1.68,2.03,-0.218,1.33,4.27,5.04,0.275,-0.588,1.03,1.16,-0.589,1.62,-0.727,1.55
CCTATTGGGCCAAAGGTCATTGATTCCAATGCTC,4.7,5.15,4.17,4.72,1.02,5.83,11.8,9.98,10.5,12.1,4.3,6.28,-0.0108,0.0368,4.43,5.28,2.34,6.32,1.8,4.42
ATCGCAAGGTCGTGAGGTGAGTATACAGAAAGGC,2.59,1.9,-0.0908,1.6,-0.382,3.36,1.49,1.84,0.321,0.863,-0.158,1.26,0.877,-0.102,0.794,1.78,0.241,2.78,-0.445,2.67
AGTCAAAGTTCAGGACGAAGTAACGTAAAGCACG,3.85,3.49,0.943,1.68,0.274,3.3,4.78,4.86,1.78,3.86,-0.478,1.38,0.781,0.688,1.46,2.02,0.921,1.93,1.14,4.2
GATACAGGGTCAGCCAGAGGCCAGAGTATGGAAA,4.61,2.94,-0.284,2.56,-0.975,4.69,4.13,3.7,0.98,2.28,1.1,2.63,0.315,-0.142,2.32,3.4,-0.204,4.58,0.402,4.19
CGTCAAAGTTCAACTAAGGTAAGGTAAAGCACGC,7.07,6.11,4.02,3.87,1.73,5.14,5.27,5.34,2.26,4.31,0.313,2.23,0.694,0.769,2.56,5.25,3.24,4.42,1.63,5.2
ATCTCTAGGTACAGTTCAGTGAAAGATCGATAGA,0.629,0.639,0.57,0.6,1.26,0.51,0.382,0.647,0.518,0.644,0.631,0.726,1.18,1.5,0.523,0.814,0.988,0.458,1.24,0.918
GCATATAGGTAATACAAGGGGAAAGTCCGATTGT,0.256,0.159,0.0811,-0.078,-0.118,0.754,0.908,0.64,0.337,0.269,4.01,2.14,0.831,0.956,0.379,-0.118,0.0351,0.489,0.339,-0.122
